Measurements from paper PMC7826789 (International Journal of Molecular Sciences, 2021).

tested on: DDR1

Row | SMILES | Kinases covered
1 | CCN1CCN(Cc2ccc(C(=O)Nc3ccc(C)c(Oc4ccc5c(c4)CC(=O)N5)c3)cc2C(F)(F)F)CC1.Cl.Cl [DDR1-IN-1] | DDR1
2 | Cc1ccc(-n2nc(C(C)(C)C)cc2NC(=O)Nc2ccc(OCCN3CCOCC3)cc2)cc1 [BIRB0876BS] | DDR1
3 | Cc1cn(-c2cc(NC(=O)c3ccc4c(c3)CN(c3cncnc3)C[C@@H]4C)cc(C(F)(F)F)c2)cn1 [D2202-1] | DDR1
4 | O=C(Nc1ccccc1)Nc1cccc(Oc2ccc3nccn3n2)c1 [TPKI-39] | DDR1

tested on: DYRK1A

Row | SMILES | Kinases covered
5 | CCC(NN(C)C)=C1C(=O)Nc2ccc(C(C)=O)cc21 [BI00036838] | DYRK1A
6 | COC[C@@H](C)N[C@H]1CC[C@H](Nc2cc(-c3cccc(NCC4(C#N)CCOCC4)n3)c(Cl)cn2)CC1 [NVP-2] | DYRK1A
7 | CCCNC(=O)c1ccc(Nc2ncc(C(F)(F)F)c(Nc3ccccc3C(C)=O)n2)c(Br)c1 [BI00801818] | DYRK1A
